The nature of experiment [1]: stimulators of nuclear beta-catenin in C2C12, primary screen, imaging, WNT3A-conditioned medium, mouse C2C12, NPC library (AID 1117326; in the data active = nuclear beta-catenin stimulation mostly above about 4.2%, no sharp cut-off; inactive = mostly below about 10%; also: reference of the scale not given here). Conditions: stronger effect = higher value.
The nature of experiment [2]: stimulators of insulin release from INS-1E, primary screen, cell-based, 5 mM glucose, NPC library (AID 1117329;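 active = compound raises insulin release from rat beta cells at 5 mM glucose, no numeric limit stated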; also: reference of the scale not given here). As to conditions: rat INS-1E insulin secretion, at 10 µM, stronger effect = higher value.
Experiment [3] can be described thus: growth inhibition of GSK3B-pretreated HCT116 cells – cell-based, CellTiter-Glo, 0.2 to 20 µM (AID 1117336;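 active = compounds lowering colon cancer cell viability after pretreatment blocking the GSK3B kinase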). Conditions: HCT116 viability after GSK3B inhibitor, at 20 µM, stronger effect = higher value. (In general: Cellular ATP, detected with luciferase, serves as a proxy for viable cell number.)
Experiment [4] is described as follows: inhibition of endothelial tube formation, primary screen, imaging, VEGF stimulated, CD31 staining, tube area, NPC library (AID 1117340;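 active = compound that reduces growth-factor-driven endothelial tube area in a mixed cell culture, no cutoff stated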). As to conditions: VEGF-stimulated ADSC/ECFC co-culture, at 10 µM, stronger effect = higher value.
The nature of experiment [5]: glucagon-like peptide 1 release enhancers, primary assay, NCI-H716 cell line, NPC library (AID 1117341;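 active = compound raises GLP1 secretion from the human gut endocrine cells, with no numeric limit stated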; also: reference of the scale not given here). As to conditions: NCI-H716 cells, at 10 µM, stronger effect = higher value.
Experiment [6] can be described thus: HCT116 colon cancer cell growth inhibition, primary screen, CellTiter-Glo luminescence, NPC library (AID 1117342;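 active = compounds that lower survival of HCT116 colon cancer cells in the luminescence readout, no numeric limit stated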). Conditions: at 20 µM (top of the series).
Experiment [7] can be described thus: CellTiter-Glo luminescent readout of SW480 viability loss, NPC library primary (AID 1117343). Conditions: CellTiter-Glo luminescence; at 20 µM (top of the series).
The nature of experiment [8]: decreased DLD-1 cellular survival, CellTiter-Glo luminescent readout, NPC compound collection, primary HTS (AID 1117346;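 active = compounds that lower survival of DLD-1 colon cancer cells in the luminescence readout, no cutoff given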). As to conditions: DLD-1 viability, CellTiter-Glo luminescence; at 20 µM (top of the series).

Molecules are shown by their SMILES. Active and inactive are the calls of the source.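 The calls were made as follows, unless noted: active = compounds that lower viability of the colon cancer cells in the luminescence readout, with no numeric limit stated; inactive = the rest.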

Turning to `C[C@H](CN1CCCC1)C(=O)c1ccc(C(F)(F)F)cc1`, the nuclear beta-catenin stimulation was 5.1% (inactive) in experiment [1] (at 10 µM) and -1.9% in experiment [1] (stimulation, at 2 µM). The insulin secretion stimulation in experiment [2] is 8.3% (inactive). The viability decrease in experiment [3] is -5.5% (inactive). In addition, the tube area decrease in experiment [4] is -4% (inactive). Besides, in experiment [5], the GLP1 secretion stimulation is -0.4% (inactive). In experiment [6], the inhibition of viability was 7.8% (inactive). Further, the results for the viability decrease (inhibition) in experiment [7] and in experiment [8] were 73.8% (active) and 68.1% (active), respectively.
Turning to `Cc1cnc(NS(=O)(=O)c2ccc(N)cc2)nc1`, the nuclear beta-catenin stimulation in experiment [1] (at 10 µM) is 1.1% (inactive); in experiment [1] (stimulation, at 2 µM), -0.7%. In addition, in experiment [2], the insulin secretion stimulation is 1.8% (inactive). For the same molecule, the viability decrease in experiment [3] was 7.4% (inactive). In experiment [4], the tube area decrease is -8.2% (inactive). In experiment [5], the GLP1 secretion stimulation is -0.6% (inactive). The inhibition of viability in experiment [6] is -6.6% (inactive). For the same molecule, the viability decrease (inhibition) in experiment [7] is 7.7% (inactive); in experiment [8] it was 6.6% (inactive).
For `CN1[C@@H]2CC[C@H]1CC(NC(=O)n1c(=O)[nH]c3ccccc31)C2` (stereo partly specified), the nuclear beta-catenin stimulation is 1.7% (inactive) in experiment [1] (at 10 µM) and 1% in experiment [1] (stimulation, at 2 µM). Besides, in experiment [2], the insulin secretion stimulation is 0.4% (inactive). Besides, the viability decrease in experiment [3] was -2.9% (inactive). Besides, in experiment [4], the tube area decrease was -4.6% (inactive). The GLP1 secretion stimulation in experiment [5] is 2.8% (inactive). Further, the inhibition of viability in experiment [6] was 23.7% (inactive). The viability decrease (inhibition) was 5.3% (inactive) in experiment [7] and -7.7% (inactive) in experiment [8].
For `O=C1NC(c2ccccc2)(c2ccccc2)C(=O)N1COP(=O)(O)O`, the nuclear beta-catenin stimulation is 1.6% (inactive) in experiment [1] (at 10 µM) and 3.6% in experiment [1] (stimulation, at 2 µM). Also, the insulin secretion stimulation in experiment [2] was -0.5% (inactive). In experiment [3], the viability decrease is -27% (inactive). In experiment [4], the tube area decrease was -13% (inactive). The GLP1 secretion stimulation in experiment [5] is 5.2% (inactive). Also, in experiment [6], the inhibition of viability is -8.63% (inactive). Besides, the viability decrease (inhibition) in experiment [7] is -3.4% (inactive); in experiment [8] it was -11% (inactive).
As for `CC(=O)OC[C@H]1O[C@@H](n2ncc(=O)[nH]c2=O)[C@H](OC(C)=O)[C@@H]1OC(C)=O`, the nuclear beta-catenin stimulation in experiment [1] (at 10 µM) is 14% (inactive); in experiment [1] (stimulation, at 2 µM) it was 2.3%. Moreover, in experiment [2], the insulin secretion stimulation is 1.7% (inactive). Besides, in experiment [3], the viability decrease is 47.3% (active). Moreover, the tube area decrease in experiment [4] was 47.8% (active). Moreover, in experiment [5], the GLP1 secretion stimulation was -0.6% (inactive). For the same molecule, the inhibition of viability in experiment [6] is 16.2% (inactive). Also, the viability decrease (inhibition) in experiment [7] was 26% (inactive); in experiment [8] it was -5.9% (inactive).
For the molecule `CCCCCCCCCCCCCC[N+](C)(C)Cc1ccccc1`, the nuclear beta-catenin stimulation in experiment [1] (at 10 µM) is 55% (active); in experiment [1] (stimulation, at 2 µM), -0.7%. The insulin secretion stimulation in experiment [2] is 3.5% (inactive). In experiment [3], the viability decrease was 99.5% (active). In addition, the tube area decrease in experiment [4] was 109% (active). In experiment [5], the GLP1 secretion stimulation is -0.6% (inactive). Besides, the inhibition of viability in experiment [6] is 99.2% (active). Besides, the results for the viability decrease (inhibition) in experiment [7] and in experiment [8] were 101% (active) and 102% (active), respectively.
As to `CC[N+](CC)(CC)CCOC(=O)C(C1CCCC1)C1CCCC1`, the nuclear beta-catenin stimulation was 1.2% (inactive) in experiment [1] (at 10 µM) and 2% in experiment [1] (stimulation, at 2 µM). In experiment [2], the insulin secretion stimulation is 0.5% (inactive). Also, in experiment [3], the viability decrease was 28.7% (inactive). In addition, the tube area decrease in experiment [4] was 8.3% (inactive). For the same molecule, in experiment [5], the GLP1 secretion stimulation was 1.6% (inactive). Moreover, in experiment [6], the inhibition of viability was 21.8% (inactive). Besides, the values for the viability decrease (inhibition) in experiment [7] and in experiment [8] were -14.4% (inactive) and 4.1% (inactive), respectively.
For the molecule `COC(=O)/C=C\C(=O)OC`, the nuclear beta-catenin stimulation in experiment [1] (at 10 µM) was 3.8% (inactive); in experiment [1] (stimulation, at 2 µM), 9%. For the same molecule, the insulin secretion stimulation in experiment [2] was 2.95% (inactive). The viability decrease in experiment [3] was 8.3% (inactive). Besides, the tube area decrease in experiment [4] was 10.6% (inactive). Moreover, in experiment [5], the GLP1 secretion stimulation is -1.8% (inactive). Besides, the inhibition of viability in experiment [6] was -5.7% (inactive). In addition, the values for the viability decrease (inhibition) in experiment [7] and in experiment [8] were 5.9% (inactive) and -5.6% (inactive), respectively.
Turning to `COC(=O)c1cc(S(N)(=O)=O)ccc1OC`, the nuclear beta-catenin stimulation was 0.9% (inactive) in experiment [1] (at 10 µM) and 1.4% in experiment [1] (stimulation, at 2 µM). Also, the insulin secretion stimulation in experiment [2] is -0.15% (inactive). Besides, in experiment [3], the viability decrease was -6.1% (inactive). For the same molecule, the tube area decrease in experiment [4] was 1.6% (inactive). The GLP1 secretion stimulation in experiment [5] was 0.1% (inactive). Besides, the inhibition of viability in experiment [6] is -5.9% (inactive). Also, the viability decrease (inhibition) in experiment [7] is -8.9% (inactive); in experiment [8], -2.9% (inactive).
On to `COC(=O)c1cccnc1`, for which the nuclear beta-catenin stimulation in experiment [1] (at 10 µM) was 1% (inactive); in experiment [1] (stimulation, at 2 µM) it was 1.1%. The insulin secretion stimulation in experiment [2] is -1.6% (inactive). Also, the viability decrease in experiment [3] was -2.7% (inactive). For the same molecule, in experiment [4], the tube area decrease was -14.2% (inactive). The GLP1 secretion stimulation in experiment [5] is 1.1% (inactive). Moreover, the inhibition of viability in experiment [6] was -7.2% (inactive). Further, the values for the viability decrease (inhibition) in experiment [7] and in experiment [8] were 17.2% (inactive) and 1.25% (inactive), respectively.
`CCCCC(C)(O)CC=C[C@H]1[C@H](O)CC(=O)[C@H]1CCCCCCC(=O)OC` (stereo partly specified): the nuclear beta-catenin stimulation was -0.9% (inactive) in experiment [1] (at 10 µM) and 2.4% in experiment [1] (stimulation, at 2 µM). In addition, the insulin secretion stimulation in experiment [2] is 0.9% (inactive). Further, the viability decrease in experiment [3] was -0.5% (inactive). Moreover, the tube area decrease in experiment [4] was -9.4% (inactive). Besides, the GLP1 secretion stimulation in experiment [5] is -1.9% (inactive). In experiment [6], the inhibition of viability was -12.9% (inactive). For the same molecule, the viability decrease (inhibition) in experiment [7] was -17.2% (inactive); in experiment [8] it was 66.4% (active).
Regarding `CCC(Cc1c(I)cc(I)c(O)c1I)C(=O)O` (stereo unspecified), the nuclear beta-catenin stimulation was 0.6% (inactive) in experiment [1] (at 10 µM) and 0.3% in experiment [1] (stimulation, at 2 µM). For the same molecule, the insulin secretion stimulation in experiment [2] was -0.2% (inactive). The viability decrease in experiment [3] is 7.1% (inactive). Also, the tube area decrease in experiment [4] is -23.3% (inactive). Also, the GLP1 secretion stimulation in experiment [5] is -3.4% (inactive). For the same molecule, the inhibition of viability in experiment [6] was -22.9% (inactive). The values for the viability decrease (inhibition) in experiment [7] and in experiment [8] were 11.5% (inactive) and 1.1% (inactive), respectively.
As for `NC(=Nc1ccccc1)Nc1ccccc1`, the nuclear beta-catenin stimulation in experiment [1] (at 10 µM) was 0.2% (inactive); in experiment [1] (stimulation, at 2 µM), 1.4%. In addition, the insulin secretion stimulation in experiment [2] is 13.9% (inactive). Besides, the viability decrease in experiment [3] was 24.6% (inactive). For the same molecule, the tube area decrease in experiment [4] is 10.1% (inactive). For the same molecule, the GLP1 secretion stimulation in experiment [5] is 2.8% (inactive). Moreover, the inhibition of viability in experiment [6] is -1% (inactive). For the same molecule, the viability decrease (inhibition) in experiment [7] is 77.3% (active); in experiment [8] it was 75.2% (active).
In the case of `O=C1CC[C@H](C(=O)N2CCCCC2)N1`, the nuclear beta-catenin stimulation in experiment [1] (at 10 µM) is 1.7% (inactive); in experiment [1] (stimulation, at 2 µM), 1%. Besides, the insulin secretion stimulation in experiment [2] is 0.8% (inactive). In addition, the viability decrease in experiment [3] is 8.8% (inactive). In addition, the tube area decrease in experiment [4] was 87.3% (active). In experiment [5], the GLP1 secretion stimulation was 0.9% (inactive). The inhibition of viability in experiment [6] was 0.8% (inactive). Also, the viability decrease (inhibition) was -22% (inactive) in experiment [7] and 0.1% (inactive) in experiment [8].

(Values after PubChem BioAssay.)
